HT1080 IDH1KD tx = toxicity to HT-1080 IDH1 knockdown cells (counter line); HT-1080 IDH1 knockdown viability, ATP luminescence, 48 h; Potency, µM (titrated, usually from 46.1 µM), inactives show top-dose activity, negative = toxicity, usual class: cytotoxic; hit rate 2% among 360,000; AID 686971;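 note: potency is the fitted concentration of half-maximal effect; 0% = DMSO wells and -100% = cell-free medium wells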
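CellTiter-Glo luminescence after 48 h compound exposure at 37 degrees C of IDH1-knockdown HT-1080 cells in 5% FBS RPMI. %Activity scaled between DMSO wells and cell-free media wells, with curves fitted and assigned curve classes.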
IL1B secr inh = blocks inflammasome-driven IL-1 beta release | hit rate 4.7% among 360,000 | THP-1 LPS/ATP IL-1B secretion, AlphaLISA, 16 h; stronger effect = lower value | activity change, % at 57.5 µM; in the data active = activity change below about -50%; inconclusive = mostly about -30% to -49%
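Secreted IL-1B measured by AlphaLISA bead assay after 16 h compound exposure of THP-1 cells; compounds (final up to 57.5 uM) added 1 h before LPS (250 ng/mL) and ATP (1.25 mM) stimulation; lower signal means less secretion.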
HT1080-NT tox = kills 2HG-producing HT-1080-NT fibrosarcoma cells | HT-1080-NT fibrosarcoma viability, CellTiter-Glo ATP luminescence, 48 h | Potency, µM (series often up to 46.1 µM), for inactives: at the top dose activity, negative = less viability, actives largely listed as cytotoxic | hit rate 1.6% among 360,000 | AID 686970;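 note: NT is the 2HG producing partner of a matched IDH1 knockdown line; potency is the fitted concentration of half-maximal effect; 0% = DMSO-treated cells and -100% = media-only wells without cells; nearly all actives have a fitted effect of over 55% in size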
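Toxicity toward the 2HG-producing NT line was scored as %Activity, normalised to DMSO and no-cell wells, from CellTiter-Glo luminescence after 48 hours' treatment.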
DT40 TDP1 no CPT = qHTS for Inhibitors of human tyrosyl-DNA phosphodiesterase 1 (TDP1): qHTS in cells in absence of CPT. DT40 Tdp1-/- hTDP1 cells, no CPT, ATP luminescence, 48 h. Potency, µM (titrated, usually from 46.2 µM), without a hit: at the highest dose activity change, negative = growth inhibition, actives largely listed as inhibitors. AID 686978, 2013. hit rate 15% among 420,000; note: potency is the fitted concentration of half-maximal effect; nearly all actives have a fitted effect of over 55% in size
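Chicken DT40 Tdp1-/- cells stably complemented with human TDP1 were seeded at 400 cells/well with DMSO in place of 20 nM camptothecin. After compound pinning, cells grew at least 48 hr at 37 °C; viability read by CellTiter-Glo luminescence.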
TDP1 cell CPT = growth inhibition of DT40 Tdp1-/-;hTDP1 cells with camptothecin (screen for TDP1 inhibitors); chicken DT40 Tdp1-/-;hTDP1 cells + 20 nM CPT, ATP luminescence, 48 h; Potency, µM (titrated, usually from 46.2 µM), for inactives: top-dose activity change, negative = growth inhibition, actives largely listed as inhibitors; hit rate 12% among 420,000; note: potency is the fitted concentration of half-maximal effect; nearly all actives have a fitted effect of over 55% in size
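Chicken DT40 Tdp1-/- cells complemented with human TDP1, 400 cells/well, exposed to compounds plus 20 nM camptothecin for at least 48 h at 37 C; viability read as ATP content by CellTiter-Glo luminescence.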
An asterisk follows results filed as active; ? = inconclusive; / = no result shown; [ ] = another dose, or the depositor's remark. Rows were chosen to be rich in hits. Some 19% of all compounds tested hit in one or more screens of this group. Unless noted, calls come from the whole dose curve; as a rule, active = well fitted curve in the direction sought with a large enough effect; inconclusive = small, poorly fitted or top-dose-only effect, or another doubt; inactive = no such curve, though single readings can be large; an effect the other way counts as inactive or inconclusive. Unless noted, % is set by controls: 0 for no effect and ±100 for the full control effect.

SMILES	HT1080 IDH1KD tx	IL1B secr inh	HT1080-NT tox	DT40 TDP1 no CPT	TDP1 cell CPT
Cc1cccc(NC(=O)CSc2nc(-c3cccs3)cc(C(F)(F)F)c2C#N)c1C	/	/	/	-12.8%	-12.7%
COC(=O)/C=C1\OCc2cc(OCc3ccccc3)ccc21	-19.4%	-17.5	-18.9%	?	?
COc1ccc(NC(=O)c2ccc(NC(=O)CN3CCC(C(N)=O)CC3)cc2)cc1	11.9%	-5.8	0.8%	-4.2%	10.5%
O=C(CCl)Nc1ccccc1C(=O)NCc1ccccc1	?	-82.9*	-19.1%	?	23.1µM*
O=C(CCNC(=O)Cn1ccc2ccccc2c1=O)NCCc1ccccc1Cl	13.2%	-1.8	-12.4%	-7.8%	?
CN(C)CCCN(C(=O)c1ccc(S(=O)(=O)N2CCCCCC2)cc1)c1nc2cc3c(cc2s1)OCO3	-19.6%	-11.7	-22.2%	?	?
COc1ccc(NC(=O)/C(=C\c2ccc(F)cc2)NC(=O)c2ccco2)cc1	8.9%	-8.8	1.2%	-24.1%	1.2%
CCN(CC)S(=O)(=O)c1ccc(N=Nc2cc(C)cc(Br)c2O)cc1	-2.5%	-6.3	-14.5%	?	-22.1%
C/C=C/c1ccc(OCc2cc(=O)n3cc(C)ccc3n2)c(OC)c1	8.9%	25.0	7.0%	18.4µM*	?
COc1ccc(N2CCN(C(=O)NCc3ccc(OC)c(Cl)c3)CC2)cc1	-9.7%	15.5	-18.3%	-1.6%	-9.5%
O=C(NNC(=S)Nc1cccc(C(F)(F)F)c1)c1ccccc1Cl	?	?	18.4µM*	18.4µM*	?
Cc1ccccc1-n1c(SC(C)C(=O)NCC2CCCO2)nnc1-c1ccncc1 (centres undefined)	4.3%	24.9	8.1%	-16.0%	11.8%
Nc1nc(CN2CCOCC2)cs1	10.4%	9.5	5.9%	29.1µM*	?
CC1CC1C(=O)N1CCN(S(=O)(=O)c2cccc(F)c2)CC1 (centres undefined)	1.8%	9.6	2.4%	2.4%	-6.2%
O=C(CN1CCC(C(=O)c2ccc3c(c2)OCCO3)CC1)Nc1ccccc1C(F)(F)F	-16.0%	-56.9*	3.2%	?	?
CCOC(=O)C1CCCN(S(=O)(=O)c2ccc3c4c2CC(=O)N4CC(C)S3)C1 (centres undefined)	-5.5%	15.8	9.8%	18.4µM*	?
CCNC(=O)CSc1nnc(C2CC2)n1-c1ccccc1	21.5%	3.0	16.9%	1.8%	5.2%
NS(=O)(=O)c1cc(C(=O)Nc2ccc3c(c2)CCC3)ccc1Cl	-7.4%	-67.6*	0.0%	?	-3.1%
Cc1cccc(Nc2nc(-c3ccc(O)cc3O)cs2)n1	?	-90.0*	?	?	13.1%
CC(=O)c1ccc(C(=O)Nc2ccc3c(c2)C(=O)NC3=O)cc1	17.1%	-4.3	20.2%	-19.3%	2.4%
O=C(C1CCCN(S(=O)(=O)c2cccc3nsnc23)C1)N1CCN(c2ccccc2)CC1 (centres undefined)	/	/	/	20.6µM*	16.4µM*
CCc1ccc(CNC(=O)c2ccc(Cn3c(=O)c4cccn4c4cccnc43)cc2)cc1	/	/	/	0.461µM*	?
Cc1ccc(OCC(=O)Nc2ccc(C)c(F)c2)c([N+](=O)[O-])n1	8.2%	-0.2	11.8%	-21.1%	-11.1%
C=CC[C@H]1C=C[C@@H](C(C(=O)OC)C(=O)OC)CN1C(C)=O	-1.9%	22.6	2.1%	-23.8%	-18.7%
CCc1ccccc1NC(=O)CSc1nnc(COc2ccccc2Cl)o1	/	/	/	-26.8%	-9.7%
Cc1ccnc(NC(=O)c2ccc(C(=O)c3ccccc3)cc2)c1	?	-16.9	-29.2%	20.6µM*	18.4µM*
CC(C)c1ccc(NC(=O)CSc2nc(=O)n(Cc3cccnc3)c3c2CCC3)cc1	/	/	/	25.9µM*	?
COC(=O)c1ccccc1NC(=O)CSc1nc(=O)cc(N)n1-c1ccccc1	/	/	/	-18.3%	8.3%
CC1=C(/C=C/C(C)=C/C=C/C(C)=C/C(=O)O)C(C)(C)CCC1O (centres undefined)	/	/	/	20.6µM*	25.9µM*
